{"source": "paper PMC5540273", "about": "(PLoS ONE, 2017)", "key": {"LTK": {"tested_on": "LTK", "settings": "n = 1"}, "LYN": {"tested_on": "LYN", "settings": "concentration: 1 μM, replicates: in singlicate, n = 1"}, "LZK": {"tested_on": "T1, LZK", "T1 construct": "gene MAP3K13", "settings": "concentration: 1 μM, replicates: in singlicate, n = 1"}, "MAK": {"tested_on": "MAK", "settings": "concentration: 1 μM, replicates: in singlicate, n = 1"}, "MAP3K15": {"tested_on": "MAP3K15", "settings": "concentration: 1 μM, replicates: in singlicate, n = 1"}, "MAP3K1": {"tested_on": "MAP3K1", "settings": "concentration: 1 μM, replicates: in singlicate, n = 1"}, "MAP3K2": {"tested_on": "MAP3K2", "settings": "concentration: 1 μM, replicates: in singlicate, n = 1"}, "MAP3K3": {"tested_on": "MAP3K3", "settings": "concentration: 1 μM, replicates: in singlicate, n = 1"}, "MAP3K4": {"tested_on": "MAP3K4", "settings": "concentration: 1 μM, replicates: in singlicate, n = 1"}, "MAP4K2": {"tested_on": "MAP4K2", "settings": "concentration: 1 μM, replicates: in singlicate, n = 1"}, "[1]": {"settings": "concentration: 1 μM, replicates: in singlicate"}, "[2]": {"settings": "concentration: 1 μM, replicates: in singlicate, 1 µM"}}, "note": "Several values for one entry are separate records, joined by “and”; a condition that tells them apart may be missing. Equal values may be shown once. Read-outs that look alike come from different tables or passages of the source.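 Also: KINOMEscan kinase panel screen.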", "data": [{"smiles": "Cc1nnc(-c2ccc(C)c(-c3ccc(C(=O)Nc4ccc(NS(C)(=O)=O)cc4)cc3)c2)o1", "note": "[GW702865]", "values": [{"measurement": "%Inh", "setting": "LTK; [1]", "result": 3, "unit": "%"}, {"measurement": "%Inh", "setting": "LYN", "result": 25, "unit": "%"}, {"measurement": "%Inh", "setting": "LZK", "result": 21, "unit": "%"}, {"measurement": "%Inh", "setting": "MAK", "result": 35, "unit": "%"}, {"measurement": "%Inh", "setting": "MAP3K15", "result": 0, "unit": "%"}, {"measurement": "%Inh", "setting": "MAP3K1", "result": 0, "unit": "%"}, {"measurement": "%Inh", "setting": "MAP3K2", "result": 0, "unit": "%"}, {"measurement": "%Inh", "setting": "MAP3K3", "result": 0, "unit": "%"}, {"measurement": "%Inh", "setting": "MAP3K4", "result": 19, "unit": "%"}, {"measurement": "%Inh", "setting": "MAP4K2", "result": 0, "unit": "%"}]}, {"smiles": "Cc1nnc(-c2ccc3occ(-c4ccc(C(C)O)cc4)c3c2)o1", "note": "(stereo not drawn)", "values": [{"measurement": "%Inh", "setting": "LTK; [1]", "result": 0, "unit": "%"}, {"measurement": "%Inh", "setting": "LYN", "result": 18, "unit": "%"}, {"measurement": "%Inh", "setting": "LZK", "result": 0, "unit": "%"}, {"measurement": "%Inh", "setting": "MAK", "result": 0, "unit": "%"}, {"measurement": "%Inh", "setting": "MAP3K15", "result": 0, "unit": "%"}, {"measurement": "%Inh", "setting": "MAP3K1", "result": 10, "unit": "%"}, {"measurement": "%Inh", "setting": "MAP3K2", "result": 3, "unit": "%"}, {"measurement": "%Inh", "setting": "MAP3K3", "result": 19, "unit": "%"}, {"measurement": "%Inh", "setting": "MAP3K4", "result": 9, "unit": "%"}, {"measurement": "%Inh", "setting": "MAP4K2", "result": 20, "unit": "%"}]}, {"smiles": "COc1cc(Nc2nccc(N3CCC(NC(=O)c4cccc(NC(C)=O)c4)C3)n2)cc(OC)c1OC", "note": "(stereo not drawn) [GSK1379754]", "values": [{"measurement": "%Inh", "setting": "LTK; [1]", "result": 20, "unit": "%"}, {"measurement": "%Inh", "setting": "LYN", "result": 1, "unit": "%"}, {"measurement": "%Inh", "setting": "LZK", "result": 0, "unit": "%"}, {"measurement": "%Inh", "setting": "MAK", "result": 18, "unit": "%"}, {"measurement": "%Inh", "setting": "MAP3K15", "result": 0, "unit": "%"}, {"measurement": "%Inh", "setting": "MAP3K1", "result": 0, "unit": "%"}, {"measurement": "%Inh", "setting": "MAP3K2", "result": 10, "unit": "%"}, {"measurement": "%Inh", "setting": "MAP3K3", "result": 0, "unit": "%"}, {"measurement": "%Inh", "setting": "MAP3K4", "result": 14, "unit": "%"}, {"measurement": "%Inh", "setting": "MAP4K2", "result": 0, "unit": "%"}]}, {"smiles": "O=C1Cc2cc(Nc3nc(NCc4cccc(S(=O)(=O)C(F)(F)F)c4)ncc3C(F)(F)F)ccc2N1", "values": [{"measurement": "%Inh", "setting": "LTK; [1]", "result": 6, "unit": "%"}, {"measurement": "%Inh", "setting": "LYN", "result": 0, "unit": "%"}, {"measurement": "%Inh", "setting": "LZK", "result": 25, "unit": "%"}, {"measurement": "%Inh", "setting": "MAK", "result": 15, "unit": "%"}, {"measurement": "%Inh", "setting": "MAP3K15", "result": 21, "unit": "%"}, {"measurement": "%Inh", "setting": "MAP3K1", "result": 2, "unit": "%"}, {"measurement": "%Inh", "setting": "MAP3K2", "result": 12, "unit": "%"}, {"measurement": "%Inh", "setting": "MAP3K3", "result": 0, "unit": "%"}, {"measurement": "%Inh", "setting": "MAP3K4", "result": 6, "unit": "%"}, {"measurement": "%Inh", "setting": "MAP4K2", "result": 0, "unit": "%"}]}, {"smiles": "Nc1nc(-c2ccc3c(N)n[nH]c3c2)cc(N2CCCC2)n1", "note": "[GSK2227430]", "values": [{"measurement": "%Inh", "setting": "LTK; [1]", "result": 0, "unit": "%"}, {"measurement": "%Inh", "setting": "LYN", "result": 0, "unit": "%"}, {"measurement": "%Inh", "setting": "LZK", "result": 0, "unit": "%"}, {"measurement": "%Inh", "setting": "MAK", "result": 27, "unit": "%"}, {"measurement": "%Inh", "setting": "MAP3K15", "result": 0, "unit": "%"}, {"measurement": "%Inh", "setting": "MAP3K1", "result": 0, "unit": "%"}, {"measurement": "%Inh", "setting": "MAP3K2", "result": 0, "unit": "%"}, {"measurement": "%Inh", "setting": "MAP3K3", "result": 0, "unit": "%"}, {"measurement": "%Inh", "setting": "MAP3K4", "result": 0, "unit": "%"}, {"measurement": "%Inh", "setting": "MAP4K2", "result": 0, "unit": "%"}]}, {"smiles": "O=c1cc(N2CCOCC2)nc2n(Cc3cccc(Cl)c3Cl)c(C3CC3)nn12", "note": "[GSK2358994]", "values": [{"measurement": "%Inh", "setting": "LTK; 1 µM", "result": 0, "unit": "%"}]}, {"smiles": "CC(C)(CN)c1nc(-c2ccc(Cl)c(O)c2)c(-c2ccncc2)[nH]1.O=C(O)C(F)(F)F", "note": "[SB-477794]", "values": [{"measurement": "%Inh", "setting": "LTK; [2]", "result": "18% and 30%"}, {"measurement": "%Inh", "setting": "LZK; 1 µM", "result": "49% and 47%"}, {"measurement": "%Inh", "setting": "MAK; 1 µM", "result": "41% and 0%"}, {"measurement": "%Inh", "setting": "MAP3K1; 1 µM", "result": "22% and 7%"}, {"measurement": "%Inh", "setting": "MAP3K2; 1 µM", "result": "43% and 35%"}, {"measurement": "%Inh", "setting": "MAP3K4; 1 µM", "result": "0% and 13%"}]}, {"smiles": "Cl.Cl.Cl.Fc1ccc(-c2ncn(C3CCNCC3)c2-c2ccnc(Nc3ccccc3)n2)cc1", "note": "[SB-238039]", "values": [{"measurement": "%Inh", "setting": "LTK; [2]", "result": "27% and 37%"}, {"measurement": "%Inh", "setting": "LYN; 1 µM", "result": "42% and 15%"}, {"measurement": "%Inh", "setting": "LZK; 1 µM", "result": "0% and 7%"}, {"measurement": "%Inh", "setting": "MAK; 1 µM", "result": "3% and 41%"}, {"measurement": "%Inh", "setting": "MAP3K15; 1 µM", "result": "0% and 4%"}, {"measurement": "%Inh", "setting": "MAP3K2; 1 µM", "result": "63% and 27%"}, {"measurement": "%Inh", "setting": "MAP3K3; 1 µM", "result": "69% and 98.9%"}, {"measurement": "%Inh", "setting": "MAP3K4; 1 µM", "result": "2% and 0%"}, {"measurement": "%Inh", "setting": "MAP4K2; 1 µM", "result": "36% and 7%"}]}]}
